Assay results as given in PubChem BioAssay (NCATS).
Values without a mark were called inactive. Results filed as inconclusive are left out. Active and inactive are the calls of the source. Unless noted, the call rests on the fitted dose curve; in most records, active means well fitted curve in either direction with a large enough effect (not every such curve was filed as active); inconclusive means small, poorly fitted or top-dose-only effect, or another doubt; inactive means flat fitted curve, though single readings scatter.

How the values were obtained:
[1] = biological target: Lysosomal acid glucosylceramidase (Homo sapiens) (UniProt P04062); assay: Glucocerebrosidase-p2 (AID 348; in the data active means potency below about 10 µM; further: potency means the concentration at half of the fitted maximal effect); conditions: purified GBA, blue fluorogenic substrate, 40 min
Chain of Lysosomal acid glucosylceramidase (Homo sapiens) (P04062 whole entry, looked up): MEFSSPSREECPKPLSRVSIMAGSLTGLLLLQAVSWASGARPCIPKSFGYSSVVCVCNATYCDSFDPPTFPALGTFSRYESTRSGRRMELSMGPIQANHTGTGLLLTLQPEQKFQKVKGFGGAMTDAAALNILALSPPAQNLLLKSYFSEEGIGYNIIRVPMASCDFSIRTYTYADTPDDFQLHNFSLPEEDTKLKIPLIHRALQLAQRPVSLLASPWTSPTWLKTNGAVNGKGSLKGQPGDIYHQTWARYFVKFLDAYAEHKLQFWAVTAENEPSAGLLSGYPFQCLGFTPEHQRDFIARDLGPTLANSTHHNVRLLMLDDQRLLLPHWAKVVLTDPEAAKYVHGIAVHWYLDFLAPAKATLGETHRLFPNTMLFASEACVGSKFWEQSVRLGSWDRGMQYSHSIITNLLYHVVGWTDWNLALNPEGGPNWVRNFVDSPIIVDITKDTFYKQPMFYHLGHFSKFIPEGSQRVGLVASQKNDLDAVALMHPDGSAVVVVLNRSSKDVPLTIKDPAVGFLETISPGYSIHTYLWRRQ
Summary of the method: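 Normal human glucocerebrosidase (0.2 nM) with blue fluorogenic substrate (80 uM final) in citrate/phosphate pH 5.9 with 10mM sodium taurocholate, 0.01% tween-20; 40 min RT, NaOH/glycine stop; fluorescence Ex 365/Em 440; AC50 from a titration from 0.6 nM upwards.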

[2] = AP1 Signaling Pathway (AID 357); conditions: ME-180 AP-1-bla reporter, EGF-induced, beta-lactamase ratio, 5 h; at 7.69 µM (top of the series) unless noted;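 further: ME-180 reporter cells stimulated with EGF at its EC50 level; on the % scale 0 is the no-effect control and ±100 the full control effect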
Summary of the method: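 First, ME-180 AP-1-bla cells were cultured overnight at 37 °C in low-serum Opti-MEM. Next, titrated compounds with EC50 EGF were incubated 5 hours. Finally, CCF4 was added for 2.5 hours and the 460/530 nm ratio recorded.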

[3] = NFAT Signaling Pathway (AID 444); conditions: Jurkat NFAT-bla M1, carbachol, beta-lactamase ratio, 5 h; at 7.69 µM (top of the series) unless noted;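 further: carbachol stimulus at about its EC50 of 1 µM final; on the % scale 0 is the no-effect control and ±100 the full control effect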
Summary of the method: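 Jurkat cells carrying an NFAT-driven β-lactamase reporter and co-transfected muscarinic M1 receptor were treated with compound plus carbachol (1 uM final, an EC50 level) for 5 h at 37 °C. CCF4 loading followed for 1 h at RT; 460/530 nm ratio gave %activity.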

[4] = Stat Signaling Pathway (AID 446); conditions: ME-180 (cervical carcinoma) SIE beta-lactamase reporter, IL-6 stimulated, 5 h; at 7.69 µM (top of the series) unless noted;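 further: ME-180 cervical cancer cells given 40 pM IL-6 alongside compound; SIE-controlled beta-lactamase reporter measured as 460/530 nm FRET emission ratio; on the % scale 0 is the no-effect control and ±100 the full control effect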
Summary of the method: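 Emission at 460 and 530 nm (excitation 405 nm) reports SIE-controlled beta-lactamase in ME-180 cells. Cells received compound with 40 pM IL-6 for 5 hrs at 37 C; data scaled between 300 pM IL-6 and 125 nM JAK-inhibitor controls.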

[5] = biological target: Glucocorticoid receptor (Homo sapiens) (UniProt P04150); assay: GR-GFP Redistribution (AID 450;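 active means compounds whose dose series gives a full or clear partial fitted curve of increased nuclear translocation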; further: potency means the concentration at half of the fitted maximal effect); conditions: U2OS GR-GFP nuclear translocation, laser cytometry, 2 h
Chain of Glucocorticoid receptor (Homo sapiens) (P04150 whole entry, looked up, the tested form may be a part): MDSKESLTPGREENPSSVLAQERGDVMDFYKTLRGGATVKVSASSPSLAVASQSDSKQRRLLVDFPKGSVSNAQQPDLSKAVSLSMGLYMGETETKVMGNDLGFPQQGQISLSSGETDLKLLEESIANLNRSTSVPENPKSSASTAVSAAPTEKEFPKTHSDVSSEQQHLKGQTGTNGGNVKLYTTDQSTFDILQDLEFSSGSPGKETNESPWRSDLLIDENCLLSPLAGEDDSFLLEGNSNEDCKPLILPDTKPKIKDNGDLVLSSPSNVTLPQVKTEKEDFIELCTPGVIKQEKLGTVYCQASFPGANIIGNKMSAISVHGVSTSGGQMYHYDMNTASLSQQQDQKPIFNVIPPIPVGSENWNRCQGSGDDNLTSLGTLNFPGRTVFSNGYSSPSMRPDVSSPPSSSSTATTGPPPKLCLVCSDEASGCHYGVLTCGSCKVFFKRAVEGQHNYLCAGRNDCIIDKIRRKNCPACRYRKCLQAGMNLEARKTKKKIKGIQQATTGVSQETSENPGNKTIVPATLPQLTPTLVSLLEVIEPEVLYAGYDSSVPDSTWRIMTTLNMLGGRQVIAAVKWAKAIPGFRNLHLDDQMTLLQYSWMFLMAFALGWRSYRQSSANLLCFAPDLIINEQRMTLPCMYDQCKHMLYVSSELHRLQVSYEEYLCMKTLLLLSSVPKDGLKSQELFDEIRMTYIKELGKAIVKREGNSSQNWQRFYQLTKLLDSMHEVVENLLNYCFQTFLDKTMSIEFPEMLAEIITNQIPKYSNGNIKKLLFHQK

[6] = biological target: Glucocorticoid receptor (Homo sapiens) (UniProt P04150); assay: GR-EFC Redistribution (AID 451; calls by dose curve; further: potency means the concentration at half of the fitted maximal effect); conditions: CHO-K1 GR-EFC translocation, beta-gal luminescence, 2 h
Summary of the method: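 CHO-K1 cells stably expressing nuclear-localized β-gal enzyme acceptor and GR fused C-terminally to the enzyme donor fragment; ligand-driven nuclear translocation restores β-gal by complementation. Compounds titrated up to 46 uM final, 2 h at 37 °C; luminescence read.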

[7] = biological target: Mitogen-activated protein kinase 10 (Mus musculus) (UniProt Q61831); assay: JNK3 AlphaScreen Assay (AID 530); conditions: JNK3 lysate, c-Jun phosphorylation; series mostly up to 57.1 µM;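 further: kinase came from lysate of stimulated human HepG2 cells; signal reports phosphorylation of biotinylated GST-cJun 1-79 at Ser73 with 10 µM ATP; on the % scale 0 is the no-effect control and ±100 the full control effect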
Summary of the method: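 Phosphorylation of biotinylated GST-cJun(1-79) at Ser73 is measured by AlphaScreen proximity luminescence. Enzyme is JNK3 in HepG2 lysates activated with interleukin-1beta and tumor necrosis factor alpha; ATP is 10 uM final.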

[8] = Primary qHTS for small molecule stabilizers of the endoplasmic reticulum resident proteome: Secreted ER Calcium Modulated Protein (SERCaMP) assay (AID 1508630; active means well fitted curve in the direction sought with a large enough effect; an effect the other way counts as inactive or inconclusive; further: on the % scale 0 is the no-effect control and ±100 the full control effect); conditions: SH-SY5Y GLuc-SERCaMP (Gaussia luciferase released on ER calcium loss) secretion, thapsigargin, luminescence; series mostly up to 38.4 µM
Summary of the method: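 The SH-SY5Y reporter protocol was run at 3 concentrations up to 38.3 uM (primary) or 11 concentrations (follow-up): 16 h compound, 100 nM thapsigargin for 4 h, then extracellular luciferase luminescence.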

[9] = biological target: 3',5'-cyclic-AMP phosphodiesterase 4B (Homo sapiens) (UniProt Q07343); assay: qHTS Assay for Inhibitors of PDE-IV (AID 607; active means well fitted activation curve with a large enough effect in the main read-out, with a control signal flat, not every such curve was filed as active; further: % of control where 0% means no effect); conditions: HEK293 ACTOne CNG channel cells, membrane potential fluorescence; series mostly up to 22.9 µM
Chain of 3',5'-cyclic-AMP phosphodiesterase 4B (Homo sapiens) (Q07343 whole entry, looked up): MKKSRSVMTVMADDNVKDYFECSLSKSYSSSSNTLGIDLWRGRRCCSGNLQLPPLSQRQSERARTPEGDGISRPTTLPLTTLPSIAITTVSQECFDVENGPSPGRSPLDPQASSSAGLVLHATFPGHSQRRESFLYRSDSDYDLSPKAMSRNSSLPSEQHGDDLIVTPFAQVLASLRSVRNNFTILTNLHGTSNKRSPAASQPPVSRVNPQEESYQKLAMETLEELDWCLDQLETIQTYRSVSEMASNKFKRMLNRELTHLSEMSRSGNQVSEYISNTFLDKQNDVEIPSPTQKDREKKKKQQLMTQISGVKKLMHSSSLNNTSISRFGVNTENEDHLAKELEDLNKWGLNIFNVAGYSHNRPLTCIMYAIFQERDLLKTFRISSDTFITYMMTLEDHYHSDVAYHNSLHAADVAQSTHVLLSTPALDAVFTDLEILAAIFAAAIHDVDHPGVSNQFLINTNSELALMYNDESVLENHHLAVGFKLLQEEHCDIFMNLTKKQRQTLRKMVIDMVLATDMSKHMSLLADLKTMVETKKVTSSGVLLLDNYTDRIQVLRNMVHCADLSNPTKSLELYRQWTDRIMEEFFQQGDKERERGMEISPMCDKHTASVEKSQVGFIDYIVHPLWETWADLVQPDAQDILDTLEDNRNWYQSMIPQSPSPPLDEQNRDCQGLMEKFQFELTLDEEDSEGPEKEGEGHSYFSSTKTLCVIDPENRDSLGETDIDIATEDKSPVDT
Summary of the method: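 The readout is membrane depolarisation from a cAMP-sensing CNG channel, detected with a potential dye at ex 535/em 590. Cells were HEK293-derived (endogenous PDE-IV) at 1000 cells/well, titrated up to 22.9 uM final.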

[10] = biological target: Cytochrome P450 3A4 (Homo sapiens) (UniProt P08684); assay: qHTS Assay for Activators of Cytochrome P450 3A4 (AID 885; active means well fitted curve in the direction sought with a large enough effect; an effect the other way counts as inactive or inconclusive; further: nearly all actives have a fitted effect of over 65% in size); conditions: recombinant CYP3A4, Luciferin-PPXE luminescence, 60 min; series mostly up to 57.1 µM
Chain of Cytochrome P450 3A4 (Homo sapiens) (P08684 whole entry, looked up): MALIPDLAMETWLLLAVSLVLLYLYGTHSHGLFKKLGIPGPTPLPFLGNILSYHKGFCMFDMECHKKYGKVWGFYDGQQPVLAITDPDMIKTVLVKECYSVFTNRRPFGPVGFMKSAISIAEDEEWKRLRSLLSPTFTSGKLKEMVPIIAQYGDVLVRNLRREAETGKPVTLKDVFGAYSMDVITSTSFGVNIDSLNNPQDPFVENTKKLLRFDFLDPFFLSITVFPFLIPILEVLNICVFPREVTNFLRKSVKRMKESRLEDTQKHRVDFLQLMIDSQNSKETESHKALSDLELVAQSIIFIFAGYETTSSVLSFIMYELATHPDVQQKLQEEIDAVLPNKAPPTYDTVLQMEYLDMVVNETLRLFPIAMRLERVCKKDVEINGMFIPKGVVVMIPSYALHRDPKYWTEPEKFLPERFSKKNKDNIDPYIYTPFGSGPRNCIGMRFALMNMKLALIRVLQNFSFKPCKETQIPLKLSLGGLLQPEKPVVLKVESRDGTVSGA
Summary of the method: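 Activators are scored by enhanced luminescence from CYP3A4 conversion of luciferin-PPXE (25uM, equal to KM) to luciferin, after 60 min at RT with an NADPH-regenerating system.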

[11] = biological target: Cytochrome P450 3A4 (Homo sapiens) (UniProt P08684); assay: qHTS Assay for Inhibitors and Substrates of Cytochrome P450 3A4 (AID 884; active means well fitted curve in the direction sought with a large enough effect; an effect the other way counts as inactive or inconclusive; further: potency means the concentration at half of the fitted maximal effect; nearly all actives have a fitted effect of over 50% in size); conditions: recombinant CYP3A4, Luciferin-PPXE luminescence; series mostly up to 57.1 µM
Summary of the method: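 Luminescent readout of luciferin produced by CYP3A4 (20 nM) dealkylation of Luciferin-PPXE, 25 uM (its KM). NADPH-driven reaction ran 60 min at RT after 10 min compound preincubation; data scaled to 57 uM ketoconazole as 100% inhibition.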

[12] = biological target: Ubiquitin carboxyl-terminal hydrolase 1 (Homo sapiens) (UniProt O94782); assay: Inhibitors of USP1/UAF1: Pilot qHTS (AID 504865; active means well fitted curve in the direction sought with a large enough effect; an effect the other way counts as inactive or inconclusive;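 further: rhodamine fluorescence freed from ubiquitin-rhodamine substrate followed over time; top concentration of the series differs between compounds; on the % scale 0 is the no-effect control and ±100 the full control effect; nearly all actives have a fitted effect of over 35% in size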); conditions: purified USP1/UAF1, Ub-rhodamine cleavage fluorescence; series mostly up to 54.9 µM
Chain of Ubiquitin carboxyl-terminal hydrolase 1 (Homo sapiens) (O94782 whole entry, looked up): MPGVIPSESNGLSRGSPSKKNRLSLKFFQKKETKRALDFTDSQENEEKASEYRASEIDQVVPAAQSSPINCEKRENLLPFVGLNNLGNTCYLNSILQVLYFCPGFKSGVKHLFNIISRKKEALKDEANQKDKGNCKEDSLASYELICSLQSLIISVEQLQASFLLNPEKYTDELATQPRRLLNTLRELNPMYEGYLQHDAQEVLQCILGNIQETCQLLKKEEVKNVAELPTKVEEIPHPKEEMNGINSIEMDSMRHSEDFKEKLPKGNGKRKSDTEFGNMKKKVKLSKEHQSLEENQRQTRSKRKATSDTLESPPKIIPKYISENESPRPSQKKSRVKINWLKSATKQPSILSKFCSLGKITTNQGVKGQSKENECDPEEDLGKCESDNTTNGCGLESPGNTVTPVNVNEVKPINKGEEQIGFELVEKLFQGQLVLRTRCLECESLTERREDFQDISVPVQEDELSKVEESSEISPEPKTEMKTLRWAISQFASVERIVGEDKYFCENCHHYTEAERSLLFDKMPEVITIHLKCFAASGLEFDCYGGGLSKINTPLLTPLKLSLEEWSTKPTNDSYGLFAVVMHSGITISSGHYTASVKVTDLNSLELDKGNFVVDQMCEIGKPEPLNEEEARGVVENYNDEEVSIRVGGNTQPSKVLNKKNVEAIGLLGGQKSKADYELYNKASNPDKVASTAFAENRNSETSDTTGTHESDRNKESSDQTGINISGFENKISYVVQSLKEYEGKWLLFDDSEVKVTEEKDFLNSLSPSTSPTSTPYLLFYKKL
Summary of the method: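 USP1/UAF1 complex (1nM) preincubated with compound 15 min at room temperature, then Ub-Rho substrate (150nM final) added. Fluorescence read kinetically at 480/540 nm, 6 reads every 60 seconds. Buffer: 50mM HEPES pH 7.8, 0.5mM EDTA, 0.1 mg/ml BSA, 1mM TCEP, 0.01% Tween-20.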

SMILES	Potency [1] [µM]	activity change, negative = inhibition [2] [%]	activity change, negative = inhibition [3] [%]	activity, negative = inhibition [4] [%]	Potency [5] [µM]	Potency [6] [µM]	Potency [7]	outcome [8]	Potency [9]	Potency [10]	Potency [11]	Potency [12]
CCNc1ncc2nc(-c3ccc(F)cc3)c(=O)n(CCC#N)c2n1	> 11.4	-13.4	-10	16.7	> 9.22	> 46	inactive	inactive				
COc1ncc2nc(-c3ccc(F)cc3)c(=O)n(CCC#N)c2n1	> 11.4	13.2	-5.63	-0.246	> 9.22	> 46	inactive	inactive	inactive			
COC(=O)N1CCC2(CCN(C(=O)Nc3ccc(OC)cc3)CC2)CC1	> 11.4	-1.58	-8.6	3.42		> 46	inactive	inactive				
COCCn1c(=O)c(-c2ccc(F)cc2)nc2cnc(Oc3cccc(Cl)c3)nc21	> 11.4	1.58	-15.6	-8.51	> 9.22	> 46	inactive	inactive	inactive			
COCCn1c(=O)cnc2cnc(OCc3ccccc3)nc21	> 11.4	-3.32	-3.92	3.06	> 9.22	> 46	inactive	inactive	inactive	inactive		
O=c1c(-c2cccc(Cl)c2)nc2cncnc2n1Cc1ccc(F)cc1	> 11.4	-7.68	-0.975	-5.55	> 9.22	> 46	inactive	inactive		inactive		
COc1ccc(-c2nc3cnc(OC)nc3n(Cc3cccc(OC)c3)c2=O)cc1	> 11.4	-4	-10.2	27.2	> 9.22	> 46	inactive	inactive		inactive	2.51 µM (active)	
COc1ncc2nc(C)c(=O)n(Cc3cccs3)c2n1	> 11.4	-2.91	-7.05	-7.75	> 9.22	> 46	inactive	inactive	inactive			
O=c1c(-c2ccc(F)cc2)nc2cnc(Nc3ccccc3)nc2n1C1CC1	> 11.4	-14	-2.3	-3.65	> 9.22	> 46	inactive	inactive	inactive			
COCCn1c(=O)c(C)nc2cnc(OCc3ccccc3)nc21	> 11.4	-16.6	-3.44	-9.48	> 9.22	> 46	inactive	inactive	inactive			
Cc1nc2cnc(OCc3ccccc3)nc2n(CCC#N)c1=O	> 11.4	2.98	-3.58	-1.87	> 9.22	> 46	inactive	inactive		inactive		
O=c1c(-c2ccc(F)c(F)c2)nc2cncnc2n1Cc1ccccc1	> 11.4	-0.964	-10.8	3.53	> 9.22	> 46	inactive	inactive				
CN(C)C(=O)c1ccc(-c2ccc3ncnc(NCCN4CCOCC4)c3c2)cc1	> 11.4	-5.51	6.26	-17.4		> 46	inactive	inactive	inactive	inactive		inactive
COCCn1c(=O)c(-c2ccc(Cl)cc2)nc2cnc(Oc3ccc(OC)cc3)nc21	> 11.4	-18.1	-1.47	-2.62	> 9.22	> 46	inactive	inactive	inactive			
COc1ncc2nc(-c3cc(F)cc(F)c3)c(=O)n(Cc3cccs3)c2n1	> 11.4	14.2	-10.4	4.55	> 9.22	> 46	inactive	inactive	inactive			
COc1ccc(Oc2ncc3ncc(=O)n(Cc4cccc(OC)c4)c3n2)cc1	> 11.4	-25.4	-6.25	-3	> 9.22	> 46	inactive	inactive	inactive			
COc1cccc(Cn2c(=O)cnc3cnc(N4CCOCC4)nc32)c1	> 11.4	-21.3	-0.938	-11		> 46	inactive	inactive				
